The values that follow come from the supplement of paper PMC10849652.

Of roughly 8,800 targets only a part is listed; those with a hit were picked by preference. About 0.5% of all pairs of compound and target were hits. A number with no mark means an inactive call.

What all share (assay): log2 fold change, soluble protein after heating vs DMSO (PISA); higher = thermal stabilisation; K562 lysate, 10 uM; active = over 0.2 and 3.5 SD of the protein, either way, in both replicates (recomputed)
Compound in experiment [1]: C1=CC=C(C=C1)[C@H](COC2=CC3=C(C=C2)NC(=O)N3)NC(=O)C4=CC=CN(C4=O)CC5=CC(=C(C=C5)F)F
A digest of the protocol: (§1)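 Values give the log-two fold change in thermal stability against solvent controls, from duplicates. Crude K562 extract at 1 mg/mL protein, made by dounce homogenisation in PBS pH 7.4 with 1 mM MgCl2, was treated with 10 μM compound for 30 min. After 3 min heating across 48°C-58°C, aliquots were pooled, adjusted to 0.5% NP-40 at 4°C and centrifuged at 21,000xg for 90 min. The supernatant was measured by TMTpro 16plex LC-MS/MS with channel sums equalised.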

Compound in experiment [2]: CC1=C(SC2=C1C(=N[C@H](C3=NN=C(N32)C)CC(=O)N)C4=CC=C(C=C4)Cl)C
A digest of the protocol: as §1

Compound in experiment [3]: CC1=C2C(=CC=C1)N=C(N(C2=O)C3=CC=CC=C3C)CN4C=NC5=C(N=CN=C54)N
In a few lines: as §1

Compound in experiment [4]: Cc1sc2c(c1C)C(c1ccc(Cl)cc1)=N[C@@H](CC(=O)OC(C)(C)C)c1nnc(C)n1-2
In a few lines:
as §1

Compound in experiment [5]: c1ccc([C@@H]2C[C@H]2NC2CCNCC2)cc1
A digest of the protocol: as §1

UniProt Q96H78, sequence (Q96H78 whole entry, looked up): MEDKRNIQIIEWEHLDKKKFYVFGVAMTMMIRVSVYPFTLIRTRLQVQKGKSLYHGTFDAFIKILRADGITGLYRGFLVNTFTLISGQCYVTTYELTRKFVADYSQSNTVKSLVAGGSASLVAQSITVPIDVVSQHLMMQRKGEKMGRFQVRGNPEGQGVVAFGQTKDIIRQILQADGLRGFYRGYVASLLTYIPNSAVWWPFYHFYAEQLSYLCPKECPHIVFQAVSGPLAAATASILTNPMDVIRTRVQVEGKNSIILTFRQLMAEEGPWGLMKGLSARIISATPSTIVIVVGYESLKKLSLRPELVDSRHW
UniProt Q8NDV3, sequence (Q8NDV3 whole entry, looked up): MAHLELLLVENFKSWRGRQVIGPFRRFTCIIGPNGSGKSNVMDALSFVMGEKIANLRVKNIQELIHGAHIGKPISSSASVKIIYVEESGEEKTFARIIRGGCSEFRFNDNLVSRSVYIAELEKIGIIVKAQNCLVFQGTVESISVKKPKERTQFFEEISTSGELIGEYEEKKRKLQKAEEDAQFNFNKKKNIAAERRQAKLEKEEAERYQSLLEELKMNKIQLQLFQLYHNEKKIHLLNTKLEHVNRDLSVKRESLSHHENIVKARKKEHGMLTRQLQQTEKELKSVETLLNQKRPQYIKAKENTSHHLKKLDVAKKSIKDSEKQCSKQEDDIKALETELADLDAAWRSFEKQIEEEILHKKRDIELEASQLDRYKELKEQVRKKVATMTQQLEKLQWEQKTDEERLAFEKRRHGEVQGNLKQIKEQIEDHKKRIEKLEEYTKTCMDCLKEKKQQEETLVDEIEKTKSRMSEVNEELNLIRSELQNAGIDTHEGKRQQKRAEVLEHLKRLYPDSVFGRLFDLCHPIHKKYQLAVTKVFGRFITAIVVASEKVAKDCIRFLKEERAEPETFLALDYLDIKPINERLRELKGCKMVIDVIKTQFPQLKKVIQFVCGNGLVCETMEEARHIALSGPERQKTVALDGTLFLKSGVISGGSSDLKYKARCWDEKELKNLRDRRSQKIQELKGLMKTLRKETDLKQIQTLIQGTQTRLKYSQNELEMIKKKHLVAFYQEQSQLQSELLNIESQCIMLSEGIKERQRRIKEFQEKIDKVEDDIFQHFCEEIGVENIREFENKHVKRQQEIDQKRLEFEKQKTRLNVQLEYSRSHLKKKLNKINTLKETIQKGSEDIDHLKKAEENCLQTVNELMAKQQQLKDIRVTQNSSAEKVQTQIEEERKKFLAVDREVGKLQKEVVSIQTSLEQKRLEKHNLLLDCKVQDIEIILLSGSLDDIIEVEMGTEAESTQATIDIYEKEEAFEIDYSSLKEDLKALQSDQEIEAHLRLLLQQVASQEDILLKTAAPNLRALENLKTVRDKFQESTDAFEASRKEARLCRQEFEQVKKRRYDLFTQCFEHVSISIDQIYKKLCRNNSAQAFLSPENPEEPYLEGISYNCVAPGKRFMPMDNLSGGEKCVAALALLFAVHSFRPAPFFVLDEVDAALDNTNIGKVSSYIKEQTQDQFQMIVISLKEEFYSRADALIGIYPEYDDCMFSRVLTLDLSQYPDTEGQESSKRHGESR
UniProt Q13043, sequence (Q13043 whole entry, looked up): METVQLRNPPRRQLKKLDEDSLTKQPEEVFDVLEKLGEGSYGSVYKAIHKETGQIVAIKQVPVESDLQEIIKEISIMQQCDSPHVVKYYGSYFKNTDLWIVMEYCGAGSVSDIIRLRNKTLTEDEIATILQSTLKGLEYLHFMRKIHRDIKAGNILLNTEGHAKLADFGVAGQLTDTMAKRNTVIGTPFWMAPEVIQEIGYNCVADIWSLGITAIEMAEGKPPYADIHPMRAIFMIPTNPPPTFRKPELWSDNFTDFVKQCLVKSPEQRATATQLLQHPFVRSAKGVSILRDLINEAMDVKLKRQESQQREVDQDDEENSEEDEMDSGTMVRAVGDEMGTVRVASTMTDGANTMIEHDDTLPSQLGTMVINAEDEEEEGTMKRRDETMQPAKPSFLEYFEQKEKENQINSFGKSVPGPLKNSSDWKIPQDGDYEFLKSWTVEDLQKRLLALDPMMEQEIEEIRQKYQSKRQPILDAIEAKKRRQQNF
UniProt Q6NXT6, sequence (Q6NXT6 whole entry, looked up): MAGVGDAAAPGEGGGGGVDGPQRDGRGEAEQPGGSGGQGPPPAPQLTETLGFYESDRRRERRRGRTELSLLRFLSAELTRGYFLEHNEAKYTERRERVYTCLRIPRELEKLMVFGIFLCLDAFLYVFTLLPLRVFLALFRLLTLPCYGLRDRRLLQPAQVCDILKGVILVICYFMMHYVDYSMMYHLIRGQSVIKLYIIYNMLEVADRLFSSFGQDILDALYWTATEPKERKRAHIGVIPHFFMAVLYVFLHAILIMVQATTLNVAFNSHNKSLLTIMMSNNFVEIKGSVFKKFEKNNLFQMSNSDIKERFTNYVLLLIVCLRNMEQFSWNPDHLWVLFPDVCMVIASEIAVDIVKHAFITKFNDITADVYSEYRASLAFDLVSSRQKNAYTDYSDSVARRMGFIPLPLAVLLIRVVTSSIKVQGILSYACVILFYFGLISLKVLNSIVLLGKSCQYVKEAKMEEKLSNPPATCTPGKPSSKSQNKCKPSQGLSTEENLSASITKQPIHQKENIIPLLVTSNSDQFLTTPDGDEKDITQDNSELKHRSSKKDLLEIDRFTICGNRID
UniProt O95926, sequence (O95926 whole entry, looked up): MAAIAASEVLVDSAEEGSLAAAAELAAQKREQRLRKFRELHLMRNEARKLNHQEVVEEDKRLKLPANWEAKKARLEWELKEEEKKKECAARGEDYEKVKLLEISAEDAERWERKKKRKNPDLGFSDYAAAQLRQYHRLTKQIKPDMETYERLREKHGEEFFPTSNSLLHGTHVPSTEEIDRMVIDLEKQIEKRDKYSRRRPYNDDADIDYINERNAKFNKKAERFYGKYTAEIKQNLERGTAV
UniProt Q13148, sequence (Q13148 whole entry, looked up): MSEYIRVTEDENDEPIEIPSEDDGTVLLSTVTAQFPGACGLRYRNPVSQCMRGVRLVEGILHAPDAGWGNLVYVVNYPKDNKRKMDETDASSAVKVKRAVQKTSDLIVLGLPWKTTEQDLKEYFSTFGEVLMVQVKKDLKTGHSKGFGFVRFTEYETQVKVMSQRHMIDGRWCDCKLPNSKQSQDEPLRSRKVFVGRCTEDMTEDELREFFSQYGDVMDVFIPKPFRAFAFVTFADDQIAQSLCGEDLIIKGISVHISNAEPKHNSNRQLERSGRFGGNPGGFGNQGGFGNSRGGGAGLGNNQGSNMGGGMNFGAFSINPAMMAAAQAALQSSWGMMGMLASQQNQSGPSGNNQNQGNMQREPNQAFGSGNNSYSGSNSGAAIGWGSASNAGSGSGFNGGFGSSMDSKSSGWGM
UniProt O14975, sequence (O14975 whole entry, looked up): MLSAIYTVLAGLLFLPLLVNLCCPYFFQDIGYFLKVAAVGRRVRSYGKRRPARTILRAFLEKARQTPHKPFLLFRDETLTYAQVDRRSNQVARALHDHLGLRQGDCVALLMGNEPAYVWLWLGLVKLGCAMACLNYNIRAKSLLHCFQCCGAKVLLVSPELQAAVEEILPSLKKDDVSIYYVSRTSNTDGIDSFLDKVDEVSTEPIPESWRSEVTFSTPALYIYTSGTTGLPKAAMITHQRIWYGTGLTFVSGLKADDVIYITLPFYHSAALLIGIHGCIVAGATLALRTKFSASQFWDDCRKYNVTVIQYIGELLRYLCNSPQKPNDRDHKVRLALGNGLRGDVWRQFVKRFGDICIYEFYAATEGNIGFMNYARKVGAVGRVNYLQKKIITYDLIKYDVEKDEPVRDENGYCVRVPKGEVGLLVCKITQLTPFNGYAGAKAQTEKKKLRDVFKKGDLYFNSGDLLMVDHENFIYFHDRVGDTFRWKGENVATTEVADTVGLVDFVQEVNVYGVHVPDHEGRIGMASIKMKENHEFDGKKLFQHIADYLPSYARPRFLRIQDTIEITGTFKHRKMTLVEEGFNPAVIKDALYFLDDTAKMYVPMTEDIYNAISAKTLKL
UniProt P53814, sequence (P53814 whole entry, looked up): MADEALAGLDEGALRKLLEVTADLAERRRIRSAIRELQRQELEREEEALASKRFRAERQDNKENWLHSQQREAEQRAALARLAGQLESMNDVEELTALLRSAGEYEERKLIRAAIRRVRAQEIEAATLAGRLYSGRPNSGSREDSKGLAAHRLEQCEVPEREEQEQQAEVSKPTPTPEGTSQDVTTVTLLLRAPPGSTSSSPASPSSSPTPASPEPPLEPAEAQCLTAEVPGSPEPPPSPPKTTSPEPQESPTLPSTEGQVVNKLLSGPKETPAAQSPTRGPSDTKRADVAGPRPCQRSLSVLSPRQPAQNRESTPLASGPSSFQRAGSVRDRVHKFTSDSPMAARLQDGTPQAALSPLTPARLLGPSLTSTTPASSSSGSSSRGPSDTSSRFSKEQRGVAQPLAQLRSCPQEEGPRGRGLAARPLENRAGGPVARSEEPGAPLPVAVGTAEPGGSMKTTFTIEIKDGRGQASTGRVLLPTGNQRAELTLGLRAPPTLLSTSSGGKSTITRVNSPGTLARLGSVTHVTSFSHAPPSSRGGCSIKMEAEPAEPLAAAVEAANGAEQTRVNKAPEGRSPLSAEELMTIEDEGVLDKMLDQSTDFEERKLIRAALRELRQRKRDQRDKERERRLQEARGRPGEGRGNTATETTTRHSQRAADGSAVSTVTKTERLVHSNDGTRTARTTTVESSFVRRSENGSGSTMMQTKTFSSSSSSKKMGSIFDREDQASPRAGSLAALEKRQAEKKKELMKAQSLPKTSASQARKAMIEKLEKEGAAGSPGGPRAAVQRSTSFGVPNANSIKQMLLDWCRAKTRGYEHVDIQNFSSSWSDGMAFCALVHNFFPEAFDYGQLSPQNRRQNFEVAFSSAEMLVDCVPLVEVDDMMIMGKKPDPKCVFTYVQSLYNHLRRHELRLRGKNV
UniProt Q9NZ72, sequence (Q9NZ72 whole entry, looked up): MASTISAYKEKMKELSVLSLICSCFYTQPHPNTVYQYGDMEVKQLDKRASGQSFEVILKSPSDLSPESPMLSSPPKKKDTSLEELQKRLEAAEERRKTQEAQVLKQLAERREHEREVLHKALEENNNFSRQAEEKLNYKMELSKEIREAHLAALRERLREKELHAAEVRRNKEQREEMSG

For the target STK4 (UniProt Q13043), the log2 fold change in experiment [1] is -0.031; in experiment [2], -0.098; in experiment [3], -0.05; in experiment [4], -0.029; in experiment [5], -0.124.

On to STK39 (UniProt Q9UEW8), for which the log2 fold change in experiment [1] was 0.011; in experiment [2], -0.056; in experiment [3], 0.049; in experiment [4] it was 0; in experiment [5] it was 0.078.

In the case of SLU7 (UniProt O95391), the log2 fold change is -0.015 in experiment [1]; 0.041 in experiment [2]; 0.045 in experiment [3]; -0.028 in experiment [4]; -0.16 in experiment [5].

On to SKA1 (UniProt Q96BD8), for which the log2 fold change in experiment [1] was -0.03; in experiment [2], 0.005; in experiment [3], 0.025; in experiment [4], -0.018; in experiment [5] it was 0.018.

With SLC27A2 (UniProt O14975), the log2 fold change in experiment [1] is 0.198; in experiment [2], -0.064; in experiment [3], -0.043; in experiment [4], -0.063; in experiment [5] it was -0.05.

As for SMC1B isoform 3 (UniProt Q8NDV3), the log2 fold change in experiment [1] was 0.009; in experiment [2], 0.076; in experiment [3], 0.12; in experiment [4], -0.063.

As to SKA2 (UniProt Q8WVK7), the log2 fold change is -0.013 in experiment [1]; -0.038 in experiment [2]; 0.031 in experiment [3]; -0.004 in experiment [4]; 0.033 in experiment [5].

For the target SPATS2 (UniProt Q86XZ4), the log2 fold change in experiment [1] is 0.042; in experiment [2] it was -0.035; in experiment [3] it was 0.061; in experiment [4], -0.014; in experiment [5], -0.07.

Turning to SOAT1 (UniProt P35610), the log2 fold change in experiment [1] is 0.041; in experiment [2], -0.002; in experiment [3], -0.008; in experiment [4] it was 0.282 (active); in experiment [5], -0.06.

On to TADA3 (UniProt O75528), for which the log2 fold change in experiment [1] is 0.043; in experiment [2] it was 0; in experiment [3], 0.087; in experiment [4], -0.015; in experiment [5], -0.098.

As for TARBP1 (UniProt Q13395), the log2 fold change in experiment [1] is -0.108; in experiment [2], -0.025; in experiment [3] it was 0.112; in experiment [4] it was 0.016; in experiment [5], 0.053.

For STMN3 (UniProt Q9NZ72), the log2 fold change in experiment [1] was 0.046; in experiment [2], -0.053; in experiment [3] it was 0.065; in experiment [4], -0.061.

Regarding SPAG1 (UniProt Q07617), the values for the log2 fold change in experiment [1], in experiment [2] and in experiment [3] were -0.046, -0.327 and 0.081, respectively.

TARBP2 (UniProt Q15633): the log2 fold change is 0.001 in experiment [1]; -0.003 in experiment [2]; -0.003 in experiment [3]; -0.019 in experiment [4]; 0.051 in experiment [5].

With SMTN isoform 6 (UniProt P53814), the log2 fold change was 0.053 in experiment [1]; -0.011 in experiment [2]; -0.01 in experiment [3]; 0.01 in experiment [4]; 0.081 in experiment [5].

For the target SLC25A25 isoform 3 (UniProt Q6KCM7), the log2 fold change was 0.064 in experiment [1]; -0.027 in experiment [2]; 0.013 in experiment [3]; 0.034 in experiment [4]; 0.023 in experiment [5].

For the target SLC25A44 (UniProt Q96H78), the log2 fold change in experiment [1] was 0.042; in experiment [2], -0.044; in experiment [3], -0.014; in experiment [4] it was -0.004; in experiment [5], -0.17.

Regarding TAPT1 (UniProt Q6NXT6), the log2 fold change was -0.004 in experiment [1]; -0.023 in experiment [2]; 0.092 in experiment [3]; -0.07 in experiment [4]; -0.128 in experiment [5].

As for SYNE2 isoform 2 (UniProt Q8WXH0), the log2 fold change in experiment [1] is -0.037; in experiment [2], 0.044; in experiment [3], 0.02; in experiment [4], -0.065; in experiment [5] it was -0.416.

For the target SPIRE1 (UniProt Q08AE8), the log2 fold change is -0.008 in experiment [1]; 0.031 in experiment [2]; -0.006 in experiment [3]; -0.053 in experiment [4]; -0.212 in experiment [5].

Consider SMC2 (UniProt O95347), for which the log2 fold change in experiment [1] is -0.007; in experiment [2], 0.018; in experiment [3], 0.016; in experiment [4] it was 0.003; in experiment [5], 0.069.

In the case of TARDBP (UniProt Q13148), the log2 fold change in experiment [1] is -0.094; in experiment [2] it was -0.012; in experiment [3], 0.067; in experiment [4], -0.145; in experiment [5], -0.041.

For the target SMC4 (UniProt C9JJ64), the log2 fold change in experiment [1] was -0.189; in experiment [2], 0.179.

For SNAP23 (UniProt O00161), the log2 fold change in experiment [1] is 0.059; in experiment [2], -0.038; in experiment [3] it was -0.005; in experiment [4] it was 0.007; in experiment [5], 0.066.

With SYF2 (UniProt O95926), the log2 fold change is 0.021 in experiment [1]; -0.102 in experiment [2]; 0.001 in experiment [3]; 0.015 in experiment [4]; -0.024 in experiment [5].
